Screens (PubChem BioAssay)
HT1080NT lethal – qHTS for induction of synthetic lethality in tumor cells producing 2HG: qHTS for the HT-1080-NT fibrosarcoma cell line; HT-1080-NT fibrosarcoma viability, CellTiter-Glo ATP luminescence, 48 h; Potency, µM (top dose mostly 46.1 µM), without a hit: at the top dose activity, negative = less viability, most hits filed as cytotoxic; 360,000 compounds, 1.6% hits;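 also: NT is the 2HG producing partner of a matched IDH1 knockdown line; potency is read from the fitted curve at half-maximal effect; 0% = DMSO-treated cells and -100% = media-only wells without cells; nearly all actives have a fitted effect of over 55% in size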
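Compounds were tested in concentration-response format on HT-1080-NT cells for 48 hours at 37 degrees C. Cell viability came from CellTiter-Glo luminescence; curves were classified by r2, response magnitude and activity.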
HT1080 IDH1KD tx – qHTS for induction of synthetic lethality in tumor cells producing 2HG: qHTS for the HT-1080-IDH1KD cell line; AID 686971, 2013; Potency, µM (highest dose often 46.1 µM), for the others: at the highest dose activity, negative = toxicity, hits mostly cytotoxic; HT-1080 IDH1 knockdown viability, ATP luminescence, 48 h; 360,000 compounds, 2% hits;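 also: potency is read from the fitted curve at half-maximal effect; 0% = DMSO wells and -100% = cell-free medium wells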
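HT-1080-IDH1KD cells (IDH1 knocked down), 750/well in RPMI with 5% FBS, treated with compound 48 h at 37 degrees C. Viability by CellTiter-Glo luminescence, normalised to DMSO and no-cell wells; concentration-response curves classed.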
ELG1 repair inh – qHTS screen for small molecules that inhibit ELG1-dependent DNA repair in human embryonic kidney (HEK293T) cells expressing luciferase-tagged ELG1 | HEK293T ELG1-luciferase reporter, luminescence, 16 h; DNA damage induced by 5-fluorouridine | Potency, µM (titrated, usually from 46.1 µM), for inactives: at the top dose activity change, negative = inhibition, hits mostly inhibitors | 330,000 compounds, 2.3% hits | AID 504467, 2011; also: potency is read from the fitted curve at half-maximal effect; nearly all actives have a fitted effect of over 55% in size
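Step one: seed 2,000 cells per well. Step two: pin-transfer compound or DMSO alongside 5-fluorouridine. Step three: incubate 16 hr, 37 °C, 5% CO2. Step four: add ONE-Glo, wait 30 min, read luminescence.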
IL-1B inflam inh – qHTS for Inhibitors of Inflammasome Signaling: IL-1-beta AlphaLISA Primary Screen; AID 743279, 2014; THP-1 LPS/ATP IL-1B secretion, AlphaLISA, 16 h; active compounds read low; 360,000 compounds, 4.7% hits; activity change, % at 57.5 µM; in the data active = activity change below about -50%; inconclusive = mostly about -30% to -49%
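Secreted IL-1B measured by AlphaLISA bead assay after 16 h compound exposure of THP-1 cells; compounds (final up to 57.5 uM) added 1 h before LPS (250 ng/mL) and ATP (1.25 mM) stimulation; lower signal means less secretion.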
DT40 TDP1 CPT – qHTS for Inhibitors of human tyrosyl-DNA phosphodiesterase 1 (TDP1): qHTS in cells in presence of CPT; AID 686979, 2013; Potency, µM (highest dose often 46.2 µM), for inactives: at the top dose activity change, negative = growth inhibition, most hits filed as inhibitors; chicken DT40 Tdp1-/-;hTDP1 cells + 20 nM CPT, ATP luminescence, 48 h; 420,000 compounds, 12% hits; also: potency is read from the fitted curve at half-maximal effect; nearly all actives have a fitted effect of over 55% in size
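Chicken DT40 Tdp1-/- cells stably complemented with human TDP1 were seeded at 400 cells/well in medium containing 20 nM camptothecin, exposed to pin-transferred compounds, and grown at 37 °C for at least 48 hr. Viability was read as ATP luminescence.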
TDP1 cell noCPT – qHTS for Inhibitors of human tyrosyl-DNA phosphodiesterase 1 (TDP1): qHTS in cells in absence of CPT. 420,000 compounds, 15% hits. AID 686978, 2013. DT40 Tdp1-/- hTDP1 cells, no CPT, ATP luminescence, 48 h. Potency, µM (highest dose often 46.2 µM), without a hit: top-dose activity change, negative = growth inhibition, usual class: inhibitors; also: potency is read from the fitted curve at half-maximal effect; nearly all actives have a fitted effect of over 55% in size
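Camptothecin absent (DMSO only). Human TDP1-complemented DT40 knockout cells, 400 cells/well, 37 °C for minimum 48 hr; ATP measured via CellTiter-Glo, 30 min dark incubation, luminescence.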
Active calls of the source: *. Rows were chosen to be rich in hits. Some 19% of all compounds tested hit in one or more screens of this group. Unless noted, calls follow the shape of the dose curve; as a rule, active = well fitted curve in the direction sought with a large enough effect; inconclusive = small, poorly fitted or top-dose-only effect, or another doubt; inactive = no such curve, though single readings can be large; an effect the other way counts as inactive or inconclusive. Unless noted, % is scaled to controls: 0 for no effect and ±100 for the full control effect.

CN(C)S(=O)(=O)c1cccc(NC(=O)c2cccc(S(=O)(=O)N3CCCCCC3)c2)c1 was read as HT1080NT lethal -6.8%, HT1080 IDH1KD tx -20.5%, ELG1 repair inh inconclusive, IL-1B inflam inh -15.0, DT40 TDP1 CPT inconclusive and TDP1 cell noCPT inconclusive.
Cc1ccc(-c2cc(-c3ccc(C)o3)nc(N)c2C#N)cc1 was read as HT1080NT lethal -9.9%, HT1080 IDH1KD tx -4.8%, ELG1 repair inh inconclusive, IL-1B inflam inh -6.5, DT40 TDP1 CPT 14.6µM* and TDP1 cell noCPT inconclusive.
Cc1nc2ccccc2nc1N/N=C/c1ccc(O)cc1 was read as HT1080NT lethal 1.9%, HT1080 IDH1KD tx 4.8%, ELG1 repair inh inconclusive, IL-1B inflam inh 5.1, DT40 TDP1 CPT -3.4% and TDP1 cell noCPT -0.3%.
`O=[N+]([O-])c1cccc(OCCN2CCC(Cc3ccccc3)CC2)c1` gave HT1080NT lethal inconclusive, HT1080 IDH1KD tx inconclusive, ELG1 repair inh -3.2%, IL-1B inflam inh -65.9*, DT40 TDP1 CPT inconclusive and TDP1 cell noCPT inconclusive.
`Cc1ccc(-c2csc(N3CCN(CCCn4c(C(F)(F)F)nc5ccccc54)CC3)n2)cc1` gave HT1080NT lethal inconclusive, HT1080 IDH1KD tx -8.1%, ELG1 repair inh -10.6%, IL-1B inflam inh 28.8, DT40 TDP1 CPT 20.6µM* and TDP1 cell noCPT 14.6µM*.
`Cc1ccc(S(=O)(=O)N2CCN(C(=O)c3cc(C4CC4)nn3-c3ccccc3)CC2)cc1` gave HT1080NT lethal 0.4%, HT1080 IDH1KD tx 6.0%, IL-1B inflam inh 19.4, DT40 TDP1 CPT inconclusive and TDP1 cell noCPT inconclusive.
Cc1ccc(CNC(=O)c2cc3c(-c4ccc(Cl)cc4)nn(C)c3s2)o1 was read as HT1080NT lethal -28.1%, HT1080 IDH1KD tx -21.1%, ELG1 repair inh 16.4µM*, IL-1B inflam inh inconclusive, DT40 TDP1 CPT inconclusive and TDP1 cell noCPT inconclusive.
CCOC(=O)[C@]12CCCC=C1N(Cc1ccc(Cl)cc1Cl)C(=O)[C@H](CC(=O)NCc1cccs1)C2 was read as HT1080NT lethal inconclusive, HT1080 IDH1KD tx inconclusive, IL-1B inflam inh -28.8, DT40 TDP1 CPT inconclusive and TDP1 cell noCPT inconclusive.
Screening COc1cccc(-c2nn(-c3ccc(C)cc3)cc2C(=O)N(C)CC(=O)Nc2cccc(F)c2)c1 returned HT1080NT lethal -24.4%, HT1080 IDH1KD tx inconclusive, ELG1 repair inh 13µM*, IL-1B inflam inh 0.0, DT40 TDP1 CPT 18.4µM* and TDP1 cell noCPT inconclusive.
`CCn1c(SCC(=O)NCc2ccco2)nc2ccccc2c1=O` gave HT1080NT lethal 3.0%, HT1080 IDH1KD tx 1.1%, ELG1 repair inh 8.1%, IL-1B inflam inh 0.0, DT40 TDP1 CPT -3.9% and TDP1 cell noCPT -0.7%.
Screening COCC(=O)N(CCc1ccc(OC)cc1)Cc1nc2ccccc2c(=O)[nH]1 returned HT1080NT lethal -0.9%, HT1080 IDH1KD tx -0.9%, ELG1 repair inh -2.6%, IL-1B inflam inh 0.0, DT40 TDP1 CPT inconclusive and TDP1 cell noCPT 3.26µM*.
For Cc1ccc(S(=O)(=O)N(C)C)cc1NC(=O)C(C)NC(C)c1cccs1 (stereo unspecified) the results were HT1080NT lethal -0.8%, HT1080 IDH1KD tx -4.3%, ELG1 repair inh inconclusive, IL-1B inflam inh 50.9, DT40 TDP1 CPT inconclusive and TDP1 cell noCPT -24.1%.
